# Test results from PubChem BioAssay (NCATS).
# Results filed as inconclusive are left out. Entries that show only a call come without a potency. The source made the active and inactive calls. Calls come from the whole dose curve. Peptide text beside a SMILES is read from it.
# Columns and labels:
# [1] = Cytotoxicity counterscreen for inhibitors of SARS-CoV-2 cell entry (AID 1645845); details: outcome: dose series up to 57.1 µM unless noted; note: nearly all actives have a fitted effect of over 50% in size
# Outline: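 48 h compound treatment (after 1 h preincubation), HEK293-ACE2 cells, 37 C/5% CO2; ATP luminescence endpoint; normalized to cell wells and media blanks.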
# [2] = Primary qHTS to identify inhibitors of SARS-CoV-2 cell entry (AID 1645846); details: SARS-CoV-2 pseudovirus cell entry assay, luminescence; activity change, negative = inhibition: at 57.1 µM (top of the series) unless noted; note: nearly all actives have a fitted effect of over 45% in size
# Outline: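 HEK293 cells stably expressing human ACE2, pre-treated 1 h with compound, then infected with MLV particles pseudotyped with Wuhan-Hu-1 spike (C-terminal 19-aa truncation). Luciferase luminescence after 48 h at 37 °C, normalised to spike PP and bald PP.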
# Potency is the fitted concentration of half-maximal effect.
Structure (SMILES),Potency [1],"activity change, negative = inhibition [2]",Potency [2],"activity change, negative = cytotoxicity [1]"
CCOc1ccc(-n2c([C@@H](C)N(Cc3cccnc3)C(=O)Cc3ccc(F)c(C(F)(F)F)c3)nc3ncccc3c2=O)cc1,inactive,-17.6%,,
O=C(NCCCNC(=O)c1ccc[nH]c1=O)c1cc(-c2ccccc2)on1,inactive,,inactive,
C[C@@H]1CC(=O)Nc2cccc(-c3cnn(C(C)(C)C)c3)c2N1,inactive,-17.2%,,
CCN1CCN(Cc2ccc(NC(=O)c3ccc(C)c(/C=C/c4cnc5[nH]ccc5c4OC)c3)cc2C(F)(F)F)CC1,35.5 µM (active),,10 µM (active),
O=C(N[C@H]1CCC[C@H](CO)C1)C1CCN(c2nc3cc(Cl)c(-c4ccc(Cl)cc4)cc3o2)CC1,inactive,-9.89%,,
Nc1nc(OC(c2ccc(-c3cccc(F)c3)cc2)C(F)(F)F)cc(-c2ccc(C[C@@H](N)C(=O)O)cc2)n1 (stereo not given in full),inactive,,inactive,
CCn1c(=O)c(-c2ccc(Cl)cc2Cl)cc2cnc(Nc3ccc(N4CCNCC4)c(F)c3)nc21,inactive,,inactive,
O=C(O)c1cnn(-c2nc3cc(OC(F)(F)F)c(Cl)cc3[nH]2)c1,inactive,,inactive,
C/C=C1\NC(=O)[C@H]2CSSCC/C=C\[C@H](CC(=O)N[C@H](C(C)C)C(=O)N2)OC(=O)[C@H](C(C)C)NC1=O,6.31 µM (active),,7.08 µM (active),
N#Cc1ccc(N(Cc2ccc(Br)cc2)n2cnnc2)cc1,inactive,-18.8%,,
CCNC(=O)Nc1ncc(-c2cc(-c3c(C)cc(OC)cc3C)nc(-c3cnccn3)n2)s1,inactive,-1.07%,,
O=C(/C=C/c1ccc(Cl)cc1)N1CCC2(CC1)CN(Cc1ccc(Cl)c(Cl)c1)C(=O)O2,inactive,0.824%,,
OC(c1ccc(-c2ccc(CN3CCN(Cc4ccncc4)CC3)cc2)c(F)c1)(C(F)(F)F)C(F)(F)F,inactive,,inactive,
COC(=O)C1=C(C)NC(c2ncc(F)cc2F)=N[C@@H]1c1ccc(F)cc1Cl,inactive,-19.4%,,
CCCCNc1ncc2c(-c3ccc(F)cc3)nn(CC3CCC(N)CC3)c2n1 (stereo not given),inactive,,10 µM (active),
Cc1nc(NC(=O)N2CCC[C@H]2C(N)=O)sc1-c1ccnc(C(C)(C)C(F)(F)F)c1,inactive,-35.1%,,
CC1=NN(c2ccc(C(=O)O)cc2)C(=O)/C1=C/c1ccc(-c2cc(C)c(C)cc2[N+](=O)[O-])o1,inactive,,inactive,
CN1C(=O)[C@@H](NC(=O)c2n[nH]c(Cc3ccccc3)n2)COc2ccccc21,inactive,,inactive,
CC(/C=C/[C@@H]1C[C@]1(C)c1ccc2c(c1)C(C)(C)CCC2(C)C)=C\C(=O)O,inactive,-10.9%,,
OCCn1cc(-c2ccc3c(c2)CC/C3=N\O)c(-c2ccncc2)n1,inactive,,inactive,

Structure (SMILES),Potency [1],"activity change, negative = inhibition [2]",Potency [2],"activity change, negative = cytotoxicity [1]"
O=C(O)CCNc1cc(N2CCc3ccccc3CC2)nc(-c2cccnc2)n1,inactive,,inactive,
CCc1c(C(=O)NNC(=O)[C@@H](O)c2cc(F)cc(F)c2)ccc(O)c1C,inactive,-19.8%,,
O=C(/C=C/c1ccc2ccc(C(F)(F)F)cc2n1)c1ccncc1,inactive,-5.32%,,
Cc1cc(C)c(S(=O)(=O)N(CCc2cccc(Br)c2)Cc2ccc(-c3cccc(S(C)(=O)=O)c3)cc2)c(C)c1,inactive,-5.91%,,
O=C(c1ccc(NS(=O)(=O)c2cccc3cccnc23)cc1)N1CCN(CC2CC2)CC1,inactive,-15.9%,,
CO[C@H]1O[C@@H]2O[C@@]3(C)CC[C@H]4[C@H](C)CC[C@@H]([C@H]1C)[C@@]24OO3,inactive,-14.8%,,
CCO[C@@H]1OC(=O)C[C@@H]1NC(=O)[C@@H]1CCCN1C(=O)[C@@H](NC(=O)c1ccc(N)c(Cl)c1)C(C)(C)C,inactive,-14.2%,,
Cc1c[nH]c2nc(Nc3ccc(N4CCN(C)CC4)c(F)c3)nc(-c3cccc(CC#N)c3)c12,8.91 µM (active),,2.51 µM (active),
O=C(Cc1ccccc1)Nc1nnc(CCSCCc2nnc(NC(=O)Cc3ccccc3)s2)s1,inactive,,inactive,
C[C@H]1CN(C2COC2)CCN1c1ccc(Nc2cc(-c3ccnc(N4CCn5c(cc6c5CC(C)(C)C6)C4=O)c3CO)cn(C)c2=O)nc1,inactive,-10.4%,,
COc1ccc(-c2c(C)nn3c(NCCN4CCOCC4)cc(C)nc23)cc1OC,inactive,3.31%,,
C[C@]12CCC3[C@@H](CC[C@H]4NC(=O)C=C[C@]34C)[C@@H]1CC[C@@H]2C(=O)Nc1cc(C(F)(F)F)ccc1C(F)(F)F (stereo not given in full),inactive,-7.71%,,
CC(C)n1cc(-c2ccc3c(c2)N(C)CC3)c2c(NS(=O)(=O)c3ccn(C)n3)ccnc21,inactive,-1.94%,,
O=C1Cc2cc(C(=O)NC3C[C@H]4CC[C@@H](C3)N4S(=O)(=O)CC3CCN(CCCC(F)(F)F)CC3)c(Cl)cc2N1 (stereo not given in full),inactive,-20.5%,,
COC(=O)/C=C/C(=O)OC,inactive,-4.67%,,
O=C(/C=C/c1ccc(/C=C/C(=O)Nc2ccc(C3=NCCN3)cc2)cc1)Nc1ccc(C2=NCCN2)cc1,,-24.3% [at 5.25 µM],,-2.26% [at 5.25 µM] (inactive)
O=C(c1ccc(/C=C/c2n[nH]c3ccccc23)cc1)N1CCNCC1,inactive,,inactive,
COC(=O)/C=C/C(=O)N(O)CCCCNCc1ccc(COC(=O)Nc2cccc3ccccc23)cc1,inactive,-27.1%,,
COc1cccc(Nc2ncnn3ccc(CN4CC[C@@H](N)[C@H](O)C4)c23)c1,inactive,,inactive,
Cc1c(NC(=O)c2cc3c(s2)CCCC3)cccc1-c1cn(C)c(=O)c(Nc2ccc(C3C(=O)N(C)CCN3C)cc2)n1 (stereo not given),inactive,,inactive,

Structure (SMILES),Potency [1],"activity change, negative = inhibition [2]",Potency [2],"activity change, negative = cytotoxicity [1]"
C=CC(=O)N1CCC(CNc2ncnc(N)c2-c2ccc(Oc3ccccc3)cc2)CC1,inactive,-20.9%,,
Clc1cccc(-c2ccc(-c3nnc(CCCc4ccc5cccnc5n4)o3)cc2)c1,inactive,,inactive,
Cc1ccc(NC(=O)[C@H]2CCCN(C(=O)c3c(C)cccc3F)[C@H]2c2ccc(NC3CCCC3)cc2)cc1C(F)(F)F,inactive,-27.6%,,
C=C1/C(=C/C=C2\CCCC3(C)[C@@H]([C@H](C)/C=C/C=C/C(O)(CC)CC)CC[C@@H]23)C[C@@H](O)C[C@@H]1O (stereo not given in full),inactive,,inactive,
N#C[C@@H]1C[C@@H]2C[C@@H]2N1C(=O)[C@@H](N)C12CC3CC(CC(O)(C3)C1)C2,inactive,-14.2%,,
CCOCc1nc2c(N)nc3ccccc3c2n1CC(C)(C)O,inactive,-25%,,
CCC(=O)NC[C@H](Cc1ccc(OCCc2nc(-c3ccccc3)oc2C)cc1)N/C(C)=C\C(=O)c1ccc(C(F)(F)F)cc1,inactive,-18.7%,,
C[C@H](NC(=O)CCC(F)(F)F)C(=O)N[C@@H]1C(=O)N(CCO)c2ncccc2-c2ccccc21,inactive,-2.66%,,
CC(C)(CNC(=O)c1cccc(-c2noc(C(F)(F)F)n2)c1)c1coc(-c2ccccc2)n1,inactive,-6.95%,,
Nc1cccc2c1CN([C@H]1CCC(=O)NC1=O)C2=O,inactive,-16.6%,,
CC[C@H]1OC(=O)[C@H](C)[C@@H](O[C@H]2C[C@@](C)(OC)[C@@H](O)[C@H](C)O2)[C@H](C)[C@@H](O[C@@H]2O[C@H](C)C[C@H](N(C)C)[C@H]2O)[C@](C)(O)C[C@@H](C)C(=O)[C@H](C)[C@@H](O)[C@]1(C)O,inactive,,inactive,
O=c1c(-c2ccc(O)cc2)coc2cc(O[C@@H]3O[C@H](CO)[C@@H](O)[C@H](O)[C@H]3O)ccc12,inactive,,inactive,
CCn1c(=O)c2c(nc(/C=C/c3ccc(OC)c(OC)c3)n2C)n(CC)c1=O,inactive,,inactive,
CN[C@@H]1[C@@H](O)[C@@H](O[C@@H]2[C@@H](O)[C@H](O[C@H]3O[C@H](CN)[C@@H](O)[C@H](O)[C@H]3O)[C@@H](N)C[C@H]2NC(=O)C(O)CN)OC[C@]1(C)O (stereo not given in full),inactive,,inactive,
Cc1cc(Nc2cc(N)ncn2)c(=O)n2c1C(=O)NC21CCCCC1,inactive,,inactive,
CC(C)(NS(=O)(=O)c1ccc2c(Cl)cnc(N=C(N)N)c2c1)C(=O)O,inactive,0.398%,,
CC(=O)N1CCC[C@H]1C(=O)N[C@@H](Cc1cnc[nH]1)C(=O)N[C@@H](CO)C(=O)N[C@@H](CS)C(=O)N[C@@H](CC(N)=O)C(N)=O (Ac-PHSCN-NH2),inactive,-1.41%,,
Cc1ccc(Nc2cc(N[C@@H]3CCCC[C@@H]3N)nnc2C(N)=O)nc1C,inactive,,inactive,
O=C1CC[C@H](N2Cc3c(OCc4ccc(CN5CCOCC5)cc4)cccc3C2=O)C(=O)N1,inactive,-23.3%,,
CO[C@H]1/C=C/O[C@@]2(C)Oc3c(C)c(O)c4c(O)c(c5c(c4c3C2=O)=NC2(CCN(CC(C)C)CC2)N=5)NC(=O)/C(C)=C/C=C/[C@H](C)[C@H](O)[C@@H](C)[C@@H](O)[C@@H](C)[C@H](OC(C)=O)[C@@H]1C,inactive,,inactive,
